Many of the other results were omitted from the sample, so hits are more common in it than they were.
ClpP mod: qHTS Assay for Activators of ClpP | purified B. subtilis ClpP, FRET peptide cleavage, 20 min | Potency, µM (top dose mostly 57.5 µM), for inactives: top-dose activity change, negative = active | 1.9% of 340,000 active | ATP-dependent Clp protease proteolytic subunit (Bacillus subtilis (strain 168)), P80244; active = well fitted falling curve with a large enough effect; inconclusive = small, poorly fitted or top-dose-only effect; inactive = no such curve, though single readings can be large or run the other way; also: potency is read from the fitted curve at half-maximal effect; the source files actives as falling curves though it sought activators and does not explain the sign; nearly all actives have a fitted effect of over 65% in size
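Purified B. subtilis ClpP, 10 microg/mL final in Tris/HCl pH8 with KCl, BSA, glycerol and Tween-20, cleaved an Abz/nitrotyrosine-quenched decapeptide. Fluorescence (ex 320, em 430) was read at 0 and 20 min at room temperature. Delta was normalized to 5.8 microM ADEP and DMSO/no-enzyme controls.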
N370S GC mod: inhibits or activates N370S mutant glucocerebrosidase. P04062. N370S GC spleen homogenate, 4MU-glucoside fluorescence. Potency, µM (doses to about 59.4 µM), inactives show at the highest dose activity change, negative = inhibition, most hits filed as inhibitors. 0.092% of 330,000 active;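 also: potency is read from the fitted curve at half-maximal effect; 0% = full enzyme activity and -100% = no enzyme basal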
GRP78 ERSR act: induces the endoplasmic reticulum stress response in human glioma cells; Potency, µM, without a hit: at the top dose activation, hits mostly activators; AID 602332; U87-MG GRP78 promoter luciferase reporter, 16 h; 0.02% of 420,000 active; also: potency is read from the fitted curve at half-maximal effect; series mostly up to about 76 µM; % of control where 0% means no effect; nearly all actives have a fitted effect of over 35% in size
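ERSR induction read as luciferase luminescence (Bright-Glo, 10 min at room temperature) in stably transfected human U87-MG glioma cells exposed to compounds for 16 h, using GRP78 as sensor.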
Anesthetic bind: binds horse apoferritin like a general anesthetic; P02791; apoferritin/1-aminoanthracene competitive binding, fluorescence; Potency, µM (doses to about 77.5 µM), inactives show at the top dose activity change, negative = displacement, usual class: inhibitors; 0.074% of 350,000 active; also: potency is read from the fitted curve at half-maximal effect; % is scaled to controls: 0 for no effect and ±100 for the full control effect; nearly all actives have a fitted effect of over 20% in size
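10 uM apoferritin + 50% sat. 1-AMA, PBS; cpd 10 min RT; Ex380/Em535 endpoint; normalized to free probe vs complex; 4-param Hill fit; propofol titration as pos. ctrl.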
CBFb RUNX1 block: inhibitors of human CBF-beta and RUNX1 interaction. AlphaScreen CBFb-His/RUNX1-biotin binding, biochemical. Potency, µM (top dose mostly 59.8 µM), inactives show at the highest dose activity, negative = inhibition, hits mostly inhibitors. 230,000 tested, under 10 active. AID 1477; also: % of control where 0% means no effect
Target sequence (Q01196 whole entry, looked up): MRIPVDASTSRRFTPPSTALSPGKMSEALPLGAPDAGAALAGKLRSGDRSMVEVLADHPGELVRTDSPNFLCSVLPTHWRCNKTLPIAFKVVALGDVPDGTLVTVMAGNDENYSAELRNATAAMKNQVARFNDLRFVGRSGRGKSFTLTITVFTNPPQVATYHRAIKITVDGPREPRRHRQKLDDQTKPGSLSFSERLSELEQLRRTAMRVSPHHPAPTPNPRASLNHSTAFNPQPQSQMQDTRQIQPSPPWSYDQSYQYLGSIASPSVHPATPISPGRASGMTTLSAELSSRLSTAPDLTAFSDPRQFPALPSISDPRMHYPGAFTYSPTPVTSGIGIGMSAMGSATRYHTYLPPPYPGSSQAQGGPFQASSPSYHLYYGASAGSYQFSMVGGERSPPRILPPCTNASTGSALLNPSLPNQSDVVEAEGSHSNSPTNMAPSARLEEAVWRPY
Target sequence (Q13951 whole entry, looked up): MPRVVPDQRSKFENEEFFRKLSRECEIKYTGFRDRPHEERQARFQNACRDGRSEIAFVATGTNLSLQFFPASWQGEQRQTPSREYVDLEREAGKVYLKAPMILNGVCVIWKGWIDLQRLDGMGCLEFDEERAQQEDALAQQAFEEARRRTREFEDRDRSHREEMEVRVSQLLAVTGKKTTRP
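AlphaScreen proximity signal reports loss of binding between His-tagged CBF-beta and biotin-labelled RUNX1, each at 30 nM. Proteins are pre-associated for 20 minutes, compounds added for 15 minutes, then beads for 90 minutes, all at ambient temperature.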
Integrin act MD: activates integrin-mediated alleviation for muscular dystrophy; Potency, µM (doses to about 38.3 µM), for the others: at the highest dose activation, usual class: activators; alpha7betagal myoblasts, beta-gal FDG fluorescence, 48 h; 0.064% of 350,000 active; AID 624291;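 also: potency is read from the fitted curve at half-maximal effect; 100% = response of the positive control SU9516; nearly all actives have a fitted effect of over 60% in size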
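Alpha7betagal+/- myoblasts (passage 13) were plated 16-24 hr, then exposed to compounds (1:260 dilution of DMSO stock) for 48 hours at 37C. After MPER lysis, β-galactosidase reporter activity was read as FDG fluorescence (ex 480/em 540) after 30 minutes.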
Active calls of the source: *; ? = inconclusive; nt = no result shown; ! = repeats disagree; [ ] = dose if it differs, or a comment. Unless noted, calls follow the shape of the dose curve; as a rule, active = well fitted curve in the direction sought with a large enough effect; inconclusive = small, poorly fitted or top-dose-only effect, or another doubt; inactive = no such curve, though single readings can be large; an effect the other way counts as inactive or inconclusive.

SMILES	ClpP mod	N370S GC mod	GRP78 ERSR act	Anesthetic bind	CBFb RUNX1 block	Integrin act MD
Oc1cc[c]([Hg][Cl])cc1	nt	nt	-12%	nt	nt	nt
O=C(c1cccn2c(=O)c3cc(Cl)ccc3nc12)N1CCC2(CC1)OCCO2	25µM*	-17%	-1%	314%	13%	19%
COc1cccc([C@@]2(O)CCCC[C@@H]2CN(C)C)c1	nt	-7%	-3%	-8%	-2%	4%
CCCCn1cnc2cc(NCc3cccc(OC)c3O)ccc21	32µM*	0%	1%	-23%	-4%	17%
c1ccc2nc(N3CCNCC3)ccc2c1	4%	11%	-3%	-12%	13%	nt
CC(=O)[C@H]1CC[C@H]2C3CC[C@H]4C[C@](C)(O)CC[C@]4(C)C3CC[C@]12C (stereo partly specified)	nt	-2%	-3%	-6%	7%	nt
S=C(NCCc1ccccc1)N1Cc2cc(-c3ccccc3)ccc2-n2nncc2C1	-2%	nt	-4%	nt	nt	nt
CN1CCc2cc(O)cc3c2[C@H]1Cc1ccc(O)c(O)c1-3	28µM*!	nt	-15%	nt	nt	nt
CCCCCCCCCC[N+](C)(C)CCCCCCCCCC	nt	nt	-12%	nt	nt	nt
Cc1cccn2c(NCC3CCCO3)c(C(C)C)nc12 (stereo unspecified)	22µM*	5%	-5%	-5%	-2%	17%
COC(=O)c1ccc(C(=O)OC)c(NC(=O)Oc2ccccc2)c1	2.8µM*	?	2%	392%	4%	15%
COc1ccccc1-n1c(CNCC2CCCO2)nc2ccccc2c1=O (stereo unspecified)	-1%	-1%	-3%	-16%	0%	-1%
Cc1cc(C)cc(N2C(=O)NC(=O)/C(=C\C=C\c3ccco3)C2=O)c1	16µM*	1%	-13%	-8%	?	-55%
N[C@@H](Cc1ccc(N(CCCl)CCCl)cc1)C(=O)O	-8%	?	-2%	nt	2%[21.7 µM]	nt
CC12CN3CC(C)(CN(C1)P3(=O)Oc1ccccc1)C2=O (stereo unspecified)	-1%	0%	-4%	-9%	12%	39%
Oc1ccc(-c2cccnc2)cc1CNC1CN2CCC1CC2 (stereo unspecified)	nt	nt	1%	nt	nt	nt
ClC[C@H]1CO1 (tested in a mixture with another compound)	nt	nt	-3%	nt	nt	nt
C=CC(N)=O	nt	6%	nt	nt	-4%[21.7 µM]	nt
CN1[C@@H]2CC[C@H]1CC(O[C@@H](c1ccccc1)c1ccc(Cl)cc1)C2 (stereo partly specified)	nt	7.9µM*	-5%	nt	-9%[21.7 µM]	nt
CC(=O)[C@@H]1CC[C@H]2[C@@H]3CC[C@@H]4CC(=O)CC[C@]4(C)[C@H]3CC[C@]12C	nt	15%	-3%	-9%	12%	nt
CC1=NN(c2ccccc2)C(=O)C1/C=C1\C(=O)NC(=O)N(c2cc(C)cc(C)c2)C1=O (stereo unspecified)	25µM*	-1%	1%	-5%	2%	-1%
COc1cccc(C2(O)CCSCC2CN(C)C)c1 (stereo unspecified)	3.5µM*	-2%	-1%	-11%	-3%	15%
CC12CN3CC(c4ccccc4)(CN(C1)C31CCCCC1)C2=O	13µM*	-5%	4%	-9%	6%	9%
CN(C)CCN(Cc1ccccc1)c1ccnc(N(C)C)c1C#N	32µM*	-16%	-2%	-11%	5%	2%
CCOc1cc(C2NCc3ccccc3-n3cccc32)ccc1O (stereo unspecified)	1%	0%	-3%	-21%	-5%	-6%
SMILES	ClpP mod	N370S GC mod	GRP78 ERSR act	Anesthetic bind	CBFb RUNX1 block	Integrin act MD
NC(Cc1ccc(O)cc1)C(=O)NN=Cc1ccc(N(CCCl)CCCl)cc1 (stereo unspecified)	28µM*	nt	-3%	nt	nt	-17%
CC[C@@H](O)C(C[C@@H](C)N(C)C)(c1ccccc1)c1ccccc1	nt	nt	-2%	nt	nt	nt
CC(=O)[C@@]1(O)CC[C@@H]2[C@@H]3CCC4=CC(=O)CC[C@]4(C)[C@]3(F)[C@@H](O)C[C@@]21C	nt	nt	-4%	nt	nt	nt
COc1ccc(N2C(=O)/C(=C/c3ccc(OC)c(OC)c3)C(=O)NC2=S)cc1	0%	1%	0%	-8%	nt	-12%
Cc1ccc2c(c1)Cc1c(C(=O)NN3CCCCC3)nn(-c3ccc(Cl)cc3Cl)c1-2	nt	2%	7%	-13%	-12%	nt
c1ccc(C(c2ccccc2)N2CCN(c3ccc4ccccc4n3)CC2)cc1	18µM*	10%	-6%	-1%	9%	-44%
COc1ccc(S(=O)(=O)NCC2CCC(C(=O)N3CCC4(CC3)OCCO4)CC2)cc1 (stereo unspecified)	10µM*	16%	-3%	-3%	3%	-4%
COc1ccc(N2C(=O)C3[C@@H](C2=O)C2(Cl)C(Cl)=C(Cl)C3(Cl)C2(OC)OC)cc1 (stereo partly specified)	3.5µM*	-11%	-4%	5%	-24%	36%
CC1=NN(c2ccccc2)C(=O)/C1=C/c1c(O)[nH]c(=O)[nH]c1=O	nt	-1%	-3%	-11%	-12%	11%
Cc1cc(N2CCCCC2)nc2ccc(NC(=O)CCC(=O)N3CCN(c4cccc(Cl)c4)CC3)cc12	32µM*	nt	-2%	569%	nt	nt
CCCCCCCCCCCC[N+](C)(C)CCOc1ccccc1	nt	4.5µM*	-10%	nt	29%[21.7 µM]	nt
CNC(=O)Oc1cccc(-c2cn3cc(OC(=O)NC)ccc3n2)c1	14µM*	?	1%	-14%	-3%	10%
Cc1ccccc1NC(=O)Oc1cccc(OC(=O)c2ccccc2)c1	1%	0%	-3%	?	13%	7%
CCOc1cc(-c2nc3c(C)cccn3c2NCC2CCCO2)ccc1O (stereo unspecified)	14µM*	0%	-4%	96%	-4%	-16%
CCN(CC(=O)Nc1ccccc1C(F)(F)F)C(=O)CCSc1ccc(F)cc1	13µM*	-15%	-3%	nt	nt	3%
Cc1ccc(N2C(=O)NC(=O)/C(=C/C=C/c3ccco3)C2=O)cc1	-2%	-4%	-12%	-1%	?	-49%
CN[C@H](C)Cc1ccccc1	nt	nt	-2%	nt	nt	nt
S=C(NCCc1ccccc1)N1Cc2cc(N3CCCCC3)ccc2-n2nncc2C1	32µM*	nt	3%	nt	nt	nt
CN1C(=O)[C@]23CC4=CC=C[C@H](O)[C@H]4N2C(=O)[C@@]1(CO)SS3	nt	0%	-12%	-6%	22%	nt
O=C1/C(=C/c2ccc(F)cc2)Oc2cc(OC(=O)N3CCOCC3)ccc21	18µM*	-13%	-2%	4%	2%	20%

Source: PubChem BioAssay (National Center for Advancing Translational Sciences (NCATS))
